SMILES strings stand for the structures. In all, about 16,000 compounds went through this assay and about 4,000 (25%) were called active. Roughly 26% stayed inconclusive and do not appear here. Calls follow the shape of the dose curve; as a rule, active = well fitted curve in the direction sought with a large enough effect; inconclusive = small, poorly fitted or top-dose-only effect, or effect the other way; inactive = no such curve, though single readings can be large or run the other way. A selection follows.
% is scaled to controls: 0 for no effect and ±100 for the full control effect.

Sequence of Cytochrome P450 2C9 (Homo sapiens) (P11712 whole entry, looked up): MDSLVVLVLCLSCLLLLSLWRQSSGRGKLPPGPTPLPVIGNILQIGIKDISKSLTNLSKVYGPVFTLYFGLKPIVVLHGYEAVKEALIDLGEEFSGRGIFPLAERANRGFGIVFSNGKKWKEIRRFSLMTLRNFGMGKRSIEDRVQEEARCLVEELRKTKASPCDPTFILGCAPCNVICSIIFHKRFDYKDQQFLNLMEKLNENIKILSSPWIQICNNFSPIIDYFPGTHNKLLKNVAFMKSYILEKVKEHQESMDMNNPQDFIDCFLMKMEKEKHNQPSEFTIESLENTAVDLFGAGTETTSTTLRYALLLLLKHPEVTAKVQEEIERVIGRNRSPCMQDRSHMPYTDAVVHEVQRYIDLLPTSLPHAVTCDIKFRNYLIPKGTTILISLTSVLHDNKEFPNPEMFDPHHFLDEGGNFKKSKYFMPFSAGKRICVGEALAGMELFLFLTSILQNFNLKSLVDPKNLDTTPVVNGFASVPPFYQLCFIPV

The assay addresses Cytochrome P450 2C9 (Homo sapiens) (UniProt P11712). Kind of assay: Cytochrome panel assay with activity outcomes. To be noted: recombinant CYP, pro-luciferin dealkylation, luminescence, p450-cyp2c9; series mostly up to 57.1 µM.
As to `FC(F)(F)c1ccccc1-c1nc(NCc2cccnc2)c2ccccc2n1`, the activity, negative = inhibition is -20.3% [at 2.29 µM] (inactive).
One may read the AC50 as the concentration at which the activity in the assay is half-maximal. Turning to `O=C(c1cc(C(F)(F)F)cc(C(F)(F)F)c1)N1CCC2(CC1)CN(c1ccccn1)C2`, the AC50 result is “inactive”.
Take `CCOC(=O)c1c(C)nc2sc3c(=O)n(-c4ccc(OC)cc4)nnc3c2c1-c1ccc(OC)cc1`: the AC50 is 10 µM (active).
As for `Cc1cc(O)c(C(C)C)cc1NC(=O)Nc1cccc2ccccc12`, the activity, negative = inhibition is -7.14% [at 11.4 µM] (inactive).
On to `c1nc(N2CCNCC2)c2cc(-c3ccc4c(c3)OCO4)ccc2n1`, for which the activity, negative = inhibition is 14.4% [at 2.29 µM] (inactive).
Regarding `O=C(O)CC[C@@H](C(=O)O)N1C(=O)c2ccccc2C1=O`, the AC50 entry was “inactive”.
The same measure, in the same setting: the result for `O=C(NC(NC(=S)Nc1cc(Cl)ccc1Cl)C(Cl)(Cl)Cl)c1ccco1` (stereo unspecified) reads 0.0447 µM (active); that for `Cc1ccccc1OCC(=O)NC(=S)Nc1ccc(Br)c(C)n1`, “inactive”.
For `Nc1nc(N)c2[nH]cnc2n1` (tested in a mixture with another compound), the activity, negative = inhibition was -4.44% [at 11.4 µM] (inactive).
In the case of `C[N+](C)(N)CCC[N+](C)(C)N`, the activity, negative = inhibition is 15.9% [at 11.4 µM] (inactive).
Consider `N[C@@H](Cc1c[nH]c2ccc([N+](=O)[O-])cc12)C(=O)O`, for which the activity, negative = inhibition is 9.84% [at 11.4 µM] (inactive).
With `Cc1ccc(C)c(N/C(N)=N/c2nc(C)cc(C)n2)c1`, the AC50 result is “inactive”.
Same read-out and setting: the result for `Cc1cc(C)n(-c2cc(N3CCN(C(=O)c4ccc(C(C)(C)C)cc4)CC3)ccc2[N+](=O)[O-])n1` reads 3.98 µM (active).
In the case of `Cc1ccc(C)c(CN2C(=O)C3CCCN3c3ccc(C#N)cc32)c1` (stereo unspecified), the AC50 is 7.08 µM (active).
On the same count and under the same terms, in the case of `COc1ccc2c(c1OC)C(=O)OC2Nc1ncccc1C` (stereo unspecified) it was “inactive”; in that of `CC(=O)N1CCC2(CCN(Cc3nccs3)CC2)CC1`, “inactive”.
With `Cc1cnc(CNc2ccnc(-c3ccccc3Cl)n2)cn1`, the activity, negative = inhibition was 7.84% [at 2.29 µM] (inactive).
On the same count and under the same terms, in the case of `CO/N=C\[C@@H](OC)[C@H](C)/C=C\CC(=O)OC` it was -2.61% [at 11.4 µM] (inactive).
Consider `CC(C)N(Cc1ccccc1)S(=O)(=O)c1n[nH]c(C(C)(C)C)n1`, for which the AC50 is 3.98 µM (active).
With `COCCn1c(=O)c(C)nc2cnc(Oc3cccc(Cl)c3)nc21`, the AC50 was 12.6 µM (active).
As for `CCCNC(=O)OC[C@@H]1O[C@H](CCO/N=C(\C)CCN2CCc3nc(CC)c(CC)cc3C2)C=C[C@@H]1Oc1ccc(OC)cc1`, the activity, negative = inhibition was -21.2% [at 11.4 µM] (inactive).
Still for that read-out and setting: in the case of `COc1ccc(CNc2ccnc(-c3ccccc3Cl)n2)c(OC)c1` it was -11.5% [at 2.29 µM] (inactive).
Consider `CCCC[C@@H]1CN2[C@H](c3ccc(Br)cc3)[C@@H](C)CC[C@H]2C(=O)O1`, for which the activity, negative = inhibition is -13.2% [at 11.4 µM] (inactive).
`O=C(c1n[nH]c(=O)c2ccccc12)N1CCN(C2c3ccccc3-c3ccccc32)CC1`: the AC50 was 2.82 µM (active).

The values are drawn from PubChem BioAssay AID1851 (National Center for Advancing Translational Sciences (NCATS), 2009).
